Results as given in article PMC4552634, “A New Set of Chemical Starting Points with Plasmodium falciparum Transmission-Blocking Potential for Antimalarial Drug Discovery” (PLoS ONE, 2015).
Screen size: about 13,000 compounds; about 3,200 (25%) showed an effect of 50% or more. Some of the results follow.

System: P. falciparum stage V gametocytes
Set-up: BacTiter-Glo ATP luminescence viability of purified stage V gametocytes in 384-well plates, per cent inhibition versus DMSO
Conditions: 48 h, 5 µM; inhibitor

Structure (SMILES) | % Inhibition
CC[C@H](C)CNC(=O)c1cccc(-c2cccc(CNCC3CNCCCO3)c2)n1 (stereo partly drawn) [TCMDC-134217] | 48.98%
N=c1ccn(CC(=NO)c2ccc(Cl)c(Cl)c2)cc1 [TCMDC-139033] | -35.74%
O=C(Nc1ccc(OC2CCN(Cc3ccco3)C2)c(Cl)c1)c1ccc2ncccc2c1 (stereo not shown) [TCMDC-133987] | 24.52%
ON=C1CCc2cc(-c3nc(-c4cccc(OCCNCc5ccc(F)cc5)c4)[nH]c3-c3ccncc3)ccc21 [TCMDC-141188] | 20.84%
COc1ccc2nc(NC3=NC(c4ccccn4)(c4ccccn4)C(=O)N3C)[nH]c2c1 [TCMDC-139288] | 10.34%
O=S(=O)(NC1CCN(c2ccnc3ccccc23)C1)c1ccc(OC(F)(F)F)cc1 (stereo not shown) [TCMDC-133581] | 2.209%
O=C(Nc1ccsc1)Nc1cccc(-c2cccc(-c3nc4ccc(F)cc4[nH]3)c2)c1 [TCMDC-133216] | -18.7%
CCc1ccc(C2=Nn3c(nnc3-c3cccs3)SC2)cc1 [TCMDC-124336] | 80.16%
FC(F)(F)c1ccc2nc(-c3cccc(-c4ccc(CNCc5ccccc5)cc4)c3)[nH]c2c1 [TCMDC-132712] | -50.86%
CN(C)c1ccc(CN2CCC(CNC(=O)c3cc(-c4cccc(F)c4)cs3)C2)cc1 (stereo not shown) [TCMDC-134454] | 71.45%
CN(C)CCOc1ccnc2ccc(NC(=O)Cc3ccc(-c4ccncc4)c4ccccc34)cc12 [TCMDC-139162] | 6.193%
OC(CNCc1ccccc1OCc1ccccc1)c1cccc(Br)c1 (stereo not drawn) [TCMDC-140734] | 51.74%
N#Cc1cccc(C(=O)Nc2ccc(-c3cccc(CN4CCCC4)c3)cc2)c1 [TCMDC-132674] | 97.51%
CN(Cc1ccccc1)C1CCCN(c2cc(NC(=O)c3cccs3)ccn2)C1 (stereo not drawn) [TCMDC-135007] | -39.99%
Oc1ccc(CCNCCCCNCCc2ccc(Cl)cc2)cc1O [TCMDC-131265] | 107%
C=CC(=O)Nc1ccc(Cl)cc1C(O)c1ccccc1 (stereo not shown) [TCMDC-131787] | 1.536%
CC(CNC1CCN(CCn2c(=O)ccc3ccc(F)cc32)CC1)c1ccccc1 (stereo not shown) [TCMDC-135136] | 3.185%
CN1CCN(Cc2ccc(-c3cccc(-c4nc5ccccc5[nH]4)c3)cc2)CC1 [TCMDC-132542] | 58.54%
CCCn1cc2c(ccc3nc(N)nc(N)c32)n1 [TCMDC-137858] | 22.58%
COc1cc(Nc2ncc3c(C)nc(-c4cccc(Nc5ccc(CN6CCS(=O)(=O)CC6)cc5)c4)n3n2)cc(OC)c1OC [TCMDC-136003] | 62.52%
Cc1c(C)c2c(c(C)c1O)CC[C@@](C)(C(=O)N1CCC(CN3CCC(c4c[nH]c5ccccc45)CC3)CC1)O2 [TCMDC-139899] | 79.54%
O=C(Nc1ccc(OC2CCN(Cc3ccccc3)C2)c(Cl)c1)c1cccs1 (stereo not shown) [TCMDC-133970] | 30.53%
Cc1cc(Nc2ccc3ccccc3c2)n2ncnc2n1 [TCMDC-125840] | 18.77%
O=C(Cc1cnc[nH]1)Nc1ccc(-c2cccc(-c3nc4ccc(F)cc4[nH]3)c2)cc1 [TCMDC-136941] | 11.61%
Cc1[nH]c(C)c(-c2ccc(Cl)cc2)c(=O)c1I [TCMDC-137424] | 41.94%

Structure (SMILES) | % Inhibition
CCN(CCCN1CCCCC1)c1cc(C)nc(Nc2cccc(C(F)(F)F)c2C)n1 [TCMDC-132452] | 62.42%
COc1ccc(CCN(C)CCCOc2ccc(NC(=O)c3cccc4c(=O)c5ccccc5[nH]c34)cc2)cc1OC [TCMDC-132116] | 43.65%
O=c1c(Br)c(C(F)(F)F)[nH]c2ccc(Oc3ccccc3)cc12 [TCMDC-135798] | -15.2%
CC(C)(C)c1ccc(-c2nc3c(ccc4nc(N)nc(N)c43)[nH]2)cc1 [TCMDC-137984] | 112.2%
O=C(Nc1ccc2c(c1)CCN2C1CCN(Cc2cc(F)cc(F)c2F)C1)c1ccco1 (stereo not shown) [TCMDC-135071] | -23.05%
CCNc1cc(C(=O)N[C@@H](Cc2ccccc2)[C@H](O)CN[C@@H]2CCc3ccccc32)cc(N2CCCC2=O)c1 [TCMDC-132414] | 21.82%
CCCCCSc1cc(O)c(C(CNC)C(C)C)cc1OC (stereo not drawn) [TCMDC-125495] | -82.86%
CC(=O)Nc1ccc(CN2CCN(C(c3ccc(F)cc3)c3ccc(F)cc3)CC2)cc1 [TCMDC-124045] | 16.43%
Cc1ccc(NC(=O)c2cc(Br)cc(N3CCCN(C)CC3)c2)cc1F [TCMDC-135143] | -89.56%
Cc1c(Cc2ccc(C(C)C)cc2)cnc2nc(N)nc(N)c12 [TCMDC-138044] | 4.775%
COC(=O)c1cccc(CNCc2ccc(-c3ccc(-c4nc5ccc(F)cc5[nH]4)s3)cc2)c1 [TCMDC-132951] | -33.43%
Cn1cc(CCNc2ccnc(N3CCC(c4ncc[nH]4)CC3)n2)c2ccccc21 [TCMDC-135120] | 26.64%
COc1ccc(CCn2c(=N)c(C(=O)NCc3ccccc3)cc3c(=O)n4cccc(C)c4nc32)cc1 [TCMDC-124473] | 6.095%
Cc1[nH]c(C)c(-c2ccc(-c3ccc(C#N)cc3)nc2)c(=O)c1Br [TCMDC-136169] | 28.48%
Cc1cccc(C)c1CNc1nc(N2CCOCC2)cc2c(C)c(C)[nH]c12 [TCMDC-134210] | 43.54%
CCCCCCNC(=O)C1Cc2c([nH]c3ccc(C)cc23)C2(CCN(Cc3ccccc3)CC2)N1 (stereo not shown) [TCMDC-141091] | 29.77%
COCC(=O)N(Cc1cccc(-c2ccc(CNCCc3ccccc3)cc2)c1)C1CCN(Cc2ccccc2)CC1 [TCMDC-140536] | 103%
COc1cccc(CC(=O)N2CCC(n3c(C)nc4ccc(C)cc43)CC2)c1 [TCMDC-124791] | 93.69%
O=C(Nc1ccc(-c2ccccc2)cc1)Nc1cccc(Cn2nc(Cl)c(N3CCNCC3)cc2=O)c1 [TCMDC-141694] | -35.56%
CCc1ccccc1-c1csc(C(=O)NCC2CCN(Cc3ccc(C(C)(C)C)cc3)C2)c1 (stereo not shown) [TCMDC-134448] | 91.94%
O=[N+]([O-])c1ccc(/C=N/Nc2cc(-c3ccccc3)nc3ccccc23)o1 [TCMDC-142051] | 34.86%
NC(N)=NN=Cc1cc([N+](=O)[O-])ccc1Sc1ccccc1CO [TCMDC-137883] | 34.86%
COc1ccc(C(=O)N2CCc3cc4nccc(N5CCN6CCC[C@H]6C5)c4cc32)cc1 [TCMDC-140035] | 84.78%
O=C(NCCc1ccccc1)N(Cc1ccccc1-c1ccc(CNCCc2ccccc2)cc1)C1CCN(Cc2ccccc2)CC1 [TCMDC-140611] | 104.9%
CCCCNC(=O)[C@H](CC1CCCCC1)NC(=O)c1ccc(O)c(-c2ccc(Cl)c(Cl)c2)c1 [TCMDC-140841] | 30.41%

Structure (SMILES) | % Inhibition
CN(C)CCCN1C(=O)c2[nH]nc(-c3ccc(Cl)cc3O)c2C1c1ccc(Cl)cc1 (stereo not shown) [TCMDC-124910] | -62.01%
FC(F)(F)c1cccc(CNCC2CCN(Cc3ccc4c(c3)OCO4)CC2)c1 [TCMDC-141673] | 2.788%
Cc1cc(C2CCN(CCCCNC(=O)c3ccc(NC(=O)c4ccc(Cl)cc4)cc3)CC2)c(C)cc1OCc1ccncc1 [TCMDC-138308] | 71.5%
Cc1ccc(-c2cc(C(=O)Nc3ccc(S(=O)(=O)N4CCCC(C)C4)cc3)[nH]n2)c(O)c1 (stereo not shown) [TCMDC-125183] | -50.15%
CC(C)C1C(O)=C(c2ccc3ccccc3c2)C(=O)N1CC1CCCCC1 (stereo not drawn) [TCMDC-141719] | 18.57%
O=C(Nc1cccc(-c2cc(-c3c(Cl)cccc3Cl)no2)c1)c1cnc2ccccc2c1 [TCMDC-136759] | 13.25%
CCc1ccc(CN(CCCOc2cccc(CC(=O)NCc3cnc[nH]3)c2)Cc2ccc(-n3ccnc3)cc2)cc1 [TCMDC-134288] | 15.75%
Cc1ccc(S(=O)(=O)NC2CCN(c3ccnc4cc(Cl)ccc34)C2)cc1 (stereo not shown) [TCMDC-133652] | 11.61%
Fc1cccc(C=NNc2ccnc3cc(Cl)ccc23)c1 [TCMDC-123966] | -20.4%
CO/C(=C\C=C\c1cc2cc(Cl)c(Cl)cc2[nH]1)C(=O)NCCCNC12CC3CC(CC(C3)C1)C2 [TCMDC-139077] | 103%
O=C(O)C(F)(F)F.OCCN1CCN(Cc2cccc(-c3ccc(-c4nc5cc(C(F)(F)F)ccc5[nH]4)s3)c2)CC1 [TCMDC-133028] | 0.1652%
O=C(/C=C/c1ccc(Cl)c(Cl)c1)N1CCC(NCc2c[nH]c3ccccc23)CC1 [TCMDC-134197] | -0.4755%
COc1ccc2nccc([C@@H](O)CN3CCC(NS(=O)(=O)c4cc5c(cc4Cl)SCC(=O)N5)CC3)c2c1 [TCMDC-141159] | 4.839%
N#Cc1cccc(NC(=O)Nc2ccc(-c3cccc(-c4nc5ccc(F)cc5[nH]4)c3)cc2)c1 [TCMDC-133199] | 24.35%
CCOc1ccc(C(C)NC(=O)c2cc(Cl)ccc2OC)cc1OCC (stereo not shown) [TCMDC-125016] | 67.36%
COc1ccc(NC(=O)Nc2ccc(-c3ccc(-c4nc5cccc(C)c5[nH]4)s3)cc2)cc1 [TCMDC-133243] | -2.294%
CN(C)CCC1CCCc2ccc(NC(=O)Nc3ccc(-c4ccncc4)c4ccccc34)cc21 (stereo not drawn) [TCMDC-139156] | -24.46%
COc1ccc(CCc2ccc(-c3c(C)[nH]c(C)c(Cl)c3=O)cc2)cc1OC [TCMDC-135789] | 86.31%
NC1CCN(c2nc(NCCCc3ccc(O)cc3)nc(NCc3ccccc3-c3ccccc3)n2)CC1 [TCMDC-133390] | 36.08%
COC(=O)c1cccc(N2CCN(CCCNC(=O)/C(=C/C=C/c3cc4cc(Cl)c(Cl)cc4[nH]3)OC)CC2)c1 [TCMDC-139338] | 20.82%
Cc1cccc2[nH]c(-c3ccc(-c4ccc(CNCc5ccccc5)cc4)s3)nc12 [TCMDC-132709] | -2.299%
Cc1cc(N)c2cc(NC(=O)/C=C/c3ccccc3)ccc2n1 [TCMDC-139337] | 92.06%
COc1ccccc1/C=C/C(=O)N(C)C1CCN(CCCCCNC(=O)/C=C/c2ccc(Cl)c(Cl)c2)C1 (stereo not shown) [TCMDC-139996] | 13.3%
